Among all 300,000 compounds or so, about 3,200 (1.1%) were called active. Many of the other results were omitted from the sample, so actives are more common in it than they were. Unmarked numbers belong to inactive results. Cut-off read from the data, not from the text of the source: active = inhibition above about 75%; inconclusive = no clear call, values can overlap the other calls; inactive = below that; tested in HMLE shEcad cells.

Here are results for 83 compounds from PubChem BioAssay AID2717 (Broad Institute, 2010).

A short description of the experiment: growth suppression of cancer stem-like cells – cell-based, luminescence, primary screen (AID 2717). Conditions: cancer stem cell-like cells viability, at 7.5 µM, active compounds read high.
As usually defined, the inhibition is the change of the read-out against control, counted positive when it falls. Take `O=C(Nc1ccn(Cc2ccccc2F)n1)c1ccc(COc2ccc(Cl)cc2Cl)o1`: the inhibition was 80.3% (active).
The value for `Cn1c(CC(=O)NNC(=O)c2ccccc2F)nc2ccccc21` was -2.01%; that for `CC(=O)c1c(C)[nH]c(C(=O)COC(=O)c2cccs2)c1C` was -12.4%.
Under `CC1CN(C(=O)c2ccc([N+](=O)[O-])s2)CC(C)O1` (stereo not drawn) stands 0.926%; under `COc1ccc2c(c1)O/C(=C\c1ccccc1O)C2=O`, -1.63%; under `O=C(/C=C/c1ccc(Cl)c([N+](=O)[O-])c1)c1ccc(O)cc1`, 80.8% (active).
Under `COc1cc(/C=C(\C#N)c2nc3ccccc3[nH]2)ccc1O` stands 33.3%; under `Cc1ccc(C2(C)NC(=O)N(CC(=O)N3CC(=O)Nc4ccccc43)C2=O)cc1` (stereo not drawn), -12.5%.
As for `CCN(CC)S(=O)(=O)c1ccc(N2CCCC2)c(NC(=O)c2ccc([N+](=O)[O-])o2)c1`, the inhibition was 27.4%.
The value for `CCc1c(C)sc(NC(=O)c2ccc(Br)o2)c1C(=O)OC` was 28.8%; that for `CCN(CC)S(=O)(=O)c1ccc(N2CCOCC2)c(NC(=O)C(C)Oc2ccc(F)cc2)c1` (stereo not drawn) was -11.2%; that for `CC1(C)CC[C@@]2(C(=O)O)C(C1)C1=CCC3[C@@]4(C)CC[C@H](O)C(C)(C)C4CC[C@@]3(C)[C@]1(C)C[C@H]2O` (stereo partly drawn) was 87.8% (active).
Take `COc1cc(/C=C/C(=O)OCC(=O)NC2CC2)cc(OC)c1OC`: the inhibition is 1.1%.
Under `c1cncc(-c2nnc3n2C2(CCCCC2)Cc2ccccc2-3)c1` stands 2.64%.
Under `Cc1ccc(NS(=O)(=O)c2ccc(C(C)C)cc2)cc1S(=O)(=O)N1CCOCC1` stands -16.7%.
Under `COc1ccc(-c2oc(/N=C/N3CCCC3)c(C#N)c2-c2ccc(OC)cc2)cc1` stands -4.12%.
In the case of `CSc1ccc(/C=N\NC(=O)COc2ccc(Cl)cc2Br)cc1`, the inhibition is -0.83%.
The value for `CCOc1cccc(/C=C/c2ccc3ccccc3n2)c1OC(C)=O` was 64.6%; that for `COc1cccc2sc(NNC(=O)c3nc4ccccc4s3)nc12` was 103% (active).
For the compound `COc1ccc(NC(=O)c2cc3nc(-c4ccccc4)cc(C)n3n2)cc1OC`, the inhibition was 5.1%.
Under `O=S(=O)(c1ccccc1)c1nc(-c2ccccc2)oc1NCCCN1CCOCC1` stands -5.33%; under `Cc1cccc(NC(=O)c2sc(-c3ccccc3)nc2-c2ccc([N+](=O)[O-])cc2)c1`, 12.3%; under `Cc1cc(Cl)ccc1NNC(=O)c1snnc1C`, 75.1% (active).
The value for `COc1ccc(NS(=O)(=O)c2cc(NC(=O)c3ccc(S(=O)(=O)N(C)C)cc3)ccc2N2CCOCC2)cc1` was -5.14%; that for `CN(CC(=O)Nc1ccc(Cl)cc1)C(=O)c1ccc(COc2ccccc2)cc1` was 22.8%.
The value for `CC1(c2ccccc2)NC(=O)N(CC(=O)N2CC(=O)Nc3ccccc32)C1=O` (stereo not drawn) was -24.5%; that for `COC(=O)Cc1[nH]n(-c2nc3ccccc3s2)c(=O)c1C(C)=Nc1ccc(OC)cc1` was 32.2%; that for `CC(=O)N1CCN(CC(=O)Nc2ccc(SC(F)F)cc2)CC1` was 5.6%.
In the case of `O=C(CN1C(=O)NC2(CCCCCC2)C1=O)Nc1ccc([N+](=O)[O-])cc1`, the inhibition is -18.6%.
Under `CCN(CC(=O)Nc1c(F)cccc1F)C(=O)c1ccc(-c2ccc(C(C)=O)cc2)o1` stands -4.76%; under `COc1ccc(-n2nnnc2-c2nc3ccccc3s2)cc1`, 10.3%; under `CCOC(=O)N1CCN(C(=O)COCc2cc(-c3ccc4c(c3)OCO4)on2)CC1`, -12.8%.
As for `COc1cccc(OCC(=O)Nc2ccccc2C(N)=O)c1`, the inhibition is -7.15%.
Take `CC/C(=N\NC(=S)NC(C)C)c1ccc(OC(F)F)cc1`: the inhibition is 2.7%.
Under `Oc1ccccc1C1=NN(c2ccccc2)C(c2ccccc2)C1` (stereo not drawn) stands 84.6% (active).
The value for `CSc1ncc(Cl)c(C(=O)Nc2cc(C)ccc2C)n1` was 4.07%; that for `O=C(COC(=O)/C=C/c1ccc(Br)o1)Nc1cccc(S(=O)(=O)N2CCOCC2)c1` was -14.4%.
Under `COc1cc(OC)cc(C(=O)NCC(=O)OCC(=O)NC(C)CCc2ccccc2)c1` (stereo not drawn) stands -13.2%; under `COc1cccc(C2=CC(=O)C[C@H](c3ccc(OC)c(OC)c3)C2)c1`, -9.08%; under `CC(OC(=O)c1ccc([N+](=O)[O-])cc1)C(=O)NCC1CCCCC1` (stereo not drawn), -10.2%.
Turning to `CC(C)(C)OC(=O)C[C@@H]1C/C=C\C[C@@H](CC(=O)N[C@@H](CO)Cc2ccccc2)C(=O)N2CCC[C@H]2COC1=O`, the inhibition was -16.5%.
The value for `CC(C)(C)C(=O)NC(NC(=S)Nc1ccc(S(N)(=O)=O)cc1)C(Cl)(Cl)Cl` (stereo not drawn) was -4.65%; that for `Cc1ccc(C)c(NC(=S)NNC(=S)Nc2ccc(C(C)C)cc2)c1` was 102% (active); that for `CN=C(Nc1cccc(S(=O)(=O)N2CCOCC2)c1)c1ccccc1` was -5.3%.
The value for `COc1ccc(CCNC(=O)CSc2nc3[nH]ncc3c(=O)n2-c2cccc(C(F)(F)F)c2)cc1OC` was -2.41%; that for `Cc1ccc(S(=O)(=O)N2CCCCC2)cc1NC(=O)CCNC(=O)c1ccccc1` was -6.19%.
Under `CCCCCCCCCCOC(=O)Cn1c(COc2cccc(OC)c2)[n+](C)c2ccccc21` stands 104% (active); under `c1ccc(-c2cc(N3CCCCC3)c3ccccc3n2)cc1`, 38.6%.
For the compound `O=C(CC1SC(N2CCOCC2)=NC1=O)Nc1ccccc1F` (stereo not drawn), the inhibition is -28.9%.
Under `COc1cccc(/C=N/Nc2ncc(C(F)(F)F)cc2Cl)c1O` stands 102% (active); under `CC(=O)c1c(OCC(=O)N(C)C2CCCCC2)ccc2c(C)cc(=O)oc12`, -10.2%.
Under `Cc1ccc(Br)c(NS(=O)(=O)c2cccc(C(=O)N3CCNC(=O)C3)c2)c1` stands -15.2%; under `CC(NC(=O)COC(=O)Cn1cc(C(F)(F)F)ccc1=O)c1ccccc1` (stereo not drawn), -18.4%; under `COc1ccc(/C=C/c2c(-c3cccc(C)c3)oc3ccc(-c4ccc5c(c4)OCO5)cc23)cc1`, -7.1%.
Under `COc1ccc(S(=O)(=O)N2CCOCC2)cc1NC(=O)CSc1nnc(NC2CC2)s1` stands -7.56%; under `C/C(N)=C(/C#N)C(=O)COC(=O)c1cc(-c2ccc(C)cc2)nc2ccccc12`, 101% (active).
On to `COc1ccccc1CNC(=O)c1ccc(Cl)c(S(=O)(=O)N2CCCC2)c1`, for which the inhibition is -0.0556%.
The value for `O=C(/C=C/c1ccccc1[N+](=O)[O-])OCC(=O)N1CCCC1` was -16.9%; that for `Cc1nnc(N/N=C/C2CC=CCC2)[nH]c1=O` (stereo not drawn) was 9.52%.
On to `CCOc1ncccc1C(=O)Nc1ccc2c(c1)OCCO2`, for which the inhibition is -12.8%.
As to `CCCCn1c(SCC(=O)NCC2CCCO2)nc2ccc(N3CCOCC3)cc2c1=O` (stereo not drawn), the inhibition was 34.5%.
With `Cc1cccc(N(C)C(=O)c2cc3c(=O)[nH]c4ccc(C)cc4c3s2)c1`, the inhibition was 80.5% (active).
Under `Cc1ccc(C(=O)OCC(=O)NCc2cc(C)c(O)c(C)c2)cc1S(=O)(=O)N1CCCCC1` stands -3.22%.
Under `Oc1ccc(CN2CCN(c3ncccn3)CC2)cc1` stands -8.35%; under `Cc1cccc(N2CCN(C(=O)c3cccc(N4C(=O)C5C6C=CC(C6)C5C4=O)c3)CC2)c1C` (stereo not drawn), 26.5%; under `COc1ccc2sc(-c3ccc(N(C)C)cc3)c(-c3ccc4cc[nH]c4c3)c2c1`, 83.3% (active).
The value for `COc1ccc(/C=N/Nc2nc3ccccc3c(=O)[nH]2)cc1` was 13%.
With `C/C(N)=C(/C#N)C(=O)COC(=O)c1cc(-c2ccccc2)nc2ccc(Br)cc12`, the inhibition was -0.788%.
The value for `Cc1cc(C)cc(OCC(=O)Nc2ccc(N3CCOCC3)cc2N2CCOCC2)c1` was 6.1%; that for `CN(c1ccccc1)S(=O)(=O)c1cc(C(=O)N2CCN(c3ncccn3)CC2)ccc1Cl` was 3.3%; that for `COc1cc(OC)cc(-c2sc3ccc(OC)cc3c2-c2ccc3cc[nH]c3c2)c1` was 137% (active).
The value for `O=C(COC(=O)CSc1ccccc1)Nc1ccc(F)cc1F` was -0.0328%.
Under `COc1ccc2c(c1)CCNC2Cc1ccc(OC)c(O)c1` (stereo not drawn) stands 10.2%.
With `Cc1ccc(N2C(=O)C3C4C=CC(CC4)C3C2=O)cc1Cl` (stereo not drawn), the inhibition is 51.3%.
For `O=C(COc1cccnc1[N+](=O)[O-])Nc1ccc(Cl)cc1F`, the inhibition was -1.01%.
Under `COc1ccc(-c2cc(C(F)(F)F)nc(S(C)(=O)=O)n2)cc1OC` stands 94.1% (active); under `COc1ccc2c(CC(=O)NNC(=O)c3ccccc3F)coc2c1`, -7.08%.
Under `Cc1ccc(NC(=O)c2ccc(Cl)nc2)cc1S(=O)(=O)N1CCOCC1` stands 33.6%; under `O=C(O)c1cccc(S(=O)(=O)Nc2ccc(O)cc2Sc2nc3ccccc3s2)c1`, -15.7%; under `Cc1cccc(-c2oc3ccc(-c4ccc5c(c4)OCO5)cc3c2C#Cc2cncn2C)c1`, 94.9% (active).
The value for `COc1ccc(C(=O)Nc2cc(S(=O)(=O)N3CCCC3)ccc2Cl)cc1` was 7.7%.
Take `COc1ccccc1CNC(=O)COC(=O)c1cccs1`: the inhibition is 18.5%.
The value for `CCN(C(=O)COC(=O)c1ccccc1O)c1cccc2ccccc12` was -18.3%.
